Measured values taken from PubChem BioAssay (NCATS).
A number with no mark means an inactive call. Results filed as inconclusive are left out. A call without a number means that no potency is given here. The source made the active and inactive calls. Unless noted, calls come from the whole dose curve; as a rule, active = well fitted curve in the direction sought with a large enough effect; inconclusive = small, poorly fitted or top-dose-only effect, or another doubt; inactive = no such curve, though single readings can be large; an effect the other way counts as inactive or inconclusive.

Experiments:
[1] = qHTS for Inhibitors of Plasmodium falciparum (DD2) proliferation (AID 504314);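 note: parasite DNA measured by SYBR Green fluorescence after red cell lysis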
Summary of the method: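 Quantitative HTS growth inhibition: SYBR Green I binding to parasite DNA after 72 h drug exposure of infected erythrocytes (0.3% parasitemia, 2.5% hematocrit). Signals normalized per plate to inhibitor and vehicle wells.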

[2] = qHTS for Inhibitors of Plasmodium falciparum (7G8) proliferation (AID 504316); note: series mostly up to about 6.7 µM; nearly all actives have a fitted effect of over 65% in size
Summary of the method: (§1)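 Erythrocytes infected with P. falciparum line (0.3% parasitemia, 2.5% hematocrit final) incubated with compounds 72 h at 37 °C, 5% CO2; SYBR Green lysis buffer added, fluorescence read next day. Normalized to 0.29 uM artemisinin and DMSO.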

[3] = qHTS for Inhibitors of Plasmodium falciparum (HB3) proliferation (AID 504318); note: nearly all actives have a fitted effect of over 60% in size
Summary of the method: as §1

[4] = qHTS for Inhibitors of Plasmodium falciparum (CP250) proliferation (AID 504320)
Summary of the method: as §1

[5] = molecular target: Atrial natriuretic peptide receptor 1 (Homo sapiens) (UniProt P16066); test: Natriuretic polypeptide receptor (hNpr1) antagonism - Pilot CMLD screen (AID 1347052; calls by dose curve;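 note: HEK293 cells with hNpr1 stimulated by hNppA peptide at 0.1 nM; cGMP level read as GloSensor luciferase luminescence after agonist stimulation; series mostly up to about 9.2 µM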)
Chain of Atrial natriuretic peptide receptor 1 (Homo sapiens) (P16066 whole entry, looked up): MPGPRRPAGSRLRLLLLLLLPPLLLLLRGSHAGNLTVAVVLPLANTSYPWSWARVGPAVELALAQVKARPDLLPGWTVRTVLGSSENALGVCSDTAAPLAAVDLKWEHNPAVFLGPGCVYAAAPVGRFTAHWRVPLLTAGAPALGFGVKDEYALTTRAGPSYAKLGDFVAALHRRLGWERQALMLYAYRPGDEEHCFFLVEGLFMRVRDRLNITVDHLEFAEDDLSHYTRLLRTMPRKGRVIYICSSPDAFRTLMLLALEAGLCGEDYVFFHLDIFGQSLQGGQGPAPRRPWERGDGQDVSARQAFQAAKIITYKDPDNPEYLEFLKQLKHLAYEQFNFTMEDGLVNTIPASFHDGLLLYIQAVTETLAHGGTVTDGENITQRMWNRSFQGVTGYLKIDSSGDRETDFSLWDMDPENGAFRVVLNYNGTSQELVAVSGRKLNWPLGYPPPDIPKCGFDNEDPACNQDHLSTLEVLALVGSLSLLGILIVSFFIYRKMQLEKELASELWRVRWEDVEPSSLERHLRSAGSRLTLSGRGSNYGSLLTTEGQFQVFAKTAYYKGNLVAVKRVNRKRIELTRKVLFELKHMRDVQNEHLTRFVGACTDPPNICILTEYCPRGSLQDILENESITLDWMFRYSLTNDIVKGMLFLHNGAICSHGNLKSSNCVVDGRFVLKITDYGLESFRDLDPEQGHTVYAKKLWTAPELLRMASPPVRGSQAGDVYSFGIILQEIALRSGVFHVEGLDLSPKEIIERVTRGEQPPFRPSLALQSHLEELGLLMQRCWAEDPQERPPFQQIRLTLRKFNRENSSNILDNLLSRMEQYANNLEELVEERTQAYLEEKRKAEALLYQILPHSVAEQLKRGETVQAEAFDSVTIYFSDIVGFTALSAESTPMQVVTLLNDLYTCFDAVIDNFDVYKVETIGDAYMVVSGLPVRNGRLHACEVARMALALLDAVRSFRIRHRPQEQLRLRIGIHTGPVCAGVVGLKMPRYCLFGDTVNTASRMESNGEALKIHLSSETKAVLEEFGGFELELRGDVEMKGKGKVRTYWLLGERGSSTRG

[6] = qHTS for Inhibitors of Plasmodium falciparum (GB4) proliferation (AID 504315); note: nearly all actives have a fitted effect of over 50% in size
Summary of the method: as §1

[7] = molecular target: Cytochrome P450 2C9 (Homo sapiens) (UniProt P11712); test: qHTS Assay for Inhibitors and Substrates of Cytochrome P450 2C9 (AID 883); note: nearly all actives have a fitted effect of over 60% in size
Chain of Cytochrome P450 2C9 (Homo sapiens) (P11712 whole entry, looked up): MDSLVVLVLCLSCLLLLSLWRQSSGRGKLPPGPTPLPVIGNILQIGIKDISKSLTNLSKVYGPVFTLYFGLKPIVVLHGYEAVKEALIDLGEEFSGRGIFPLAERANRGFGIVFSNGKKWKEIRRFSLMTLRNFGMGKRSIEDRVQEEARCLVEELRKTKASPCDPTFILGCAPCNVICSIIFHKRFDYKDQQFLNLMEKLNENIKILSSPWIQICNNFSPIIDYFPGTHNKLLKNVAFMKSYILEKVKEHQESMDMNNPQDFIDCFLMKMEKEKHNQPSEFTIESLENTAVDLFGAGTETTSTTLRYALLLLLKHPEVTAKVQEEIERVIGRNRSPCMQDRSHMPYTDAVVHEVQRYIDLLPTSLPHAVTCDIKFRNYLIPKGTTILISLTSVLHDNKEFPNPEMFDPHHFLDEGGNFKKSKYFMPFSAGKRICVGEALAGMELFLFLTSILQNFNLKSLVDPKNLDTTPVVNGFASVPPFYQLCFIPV
Summary of the method: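 Luminescent read-out of deoxyluciferin hydroxylation, normalized to 57uM sulphaphenazole (AC100). Reaction: 10nM enzyme, 100uM Luciferin-H (equal to KM), 25mM KPO4, 10 min compound preincubation, then 60 min with NADPH regeneration, both at 37C.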

[8] = molecular target: Cytochrome P450 3A4 (Homo sapiens) (UniProt P08684); test: qHTS Assay for Activators of Cytochrome P450 3A4 (AID 885); note: nearly all actives have a fitted effect of over 65% in size
Chain of Cytochrome P450 3A4 (Homo sapiens) (P08684 whole entry, looked up): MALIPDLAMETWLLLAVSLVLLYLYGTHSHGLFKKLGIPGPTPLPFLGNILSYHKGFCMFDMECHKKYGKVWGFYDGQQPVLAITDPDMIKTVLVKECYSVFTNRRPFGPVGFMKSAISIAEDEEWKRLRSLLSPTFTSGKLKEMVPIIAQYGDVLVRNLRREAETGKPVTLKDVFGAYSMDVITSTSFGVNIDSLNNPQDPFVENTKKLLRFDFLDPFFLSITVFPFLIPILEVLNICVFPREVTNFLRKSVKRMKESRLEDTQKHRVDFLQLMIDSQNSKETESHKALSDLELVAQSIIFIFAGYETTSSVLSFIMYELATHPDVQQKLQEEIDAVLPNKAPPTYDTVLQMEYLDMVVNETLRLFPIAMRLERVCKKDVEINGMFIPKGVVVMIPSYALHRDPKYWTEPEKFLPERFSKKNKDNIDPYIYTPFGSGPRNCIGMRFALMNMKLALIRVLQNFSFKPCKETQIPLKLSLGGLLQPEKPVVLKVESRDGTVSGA
Summary of the method: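 Steps: enzyme/substrate mix dispensed; compound added, 10 min RT; NADPH regeneration solution added, 60 min RT; luciferin detection buffer stops reaction; 20 min later luminescence measured.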

[9] = molecular target: Cytochrome P450 2C19 (Homo sapiens) (UniProt P33261); test: qHTS Assay for Inhibitors and Substrates of Cytochrome P450 2C19 (AID 899); note: potency is the fitted concentration of half-maximal effect; nearly all actives have a fitted effect of over 60% in size
Chain of Cytochrome P450 2C19 (Homo sapiens) (P33261 whole entry, looked up): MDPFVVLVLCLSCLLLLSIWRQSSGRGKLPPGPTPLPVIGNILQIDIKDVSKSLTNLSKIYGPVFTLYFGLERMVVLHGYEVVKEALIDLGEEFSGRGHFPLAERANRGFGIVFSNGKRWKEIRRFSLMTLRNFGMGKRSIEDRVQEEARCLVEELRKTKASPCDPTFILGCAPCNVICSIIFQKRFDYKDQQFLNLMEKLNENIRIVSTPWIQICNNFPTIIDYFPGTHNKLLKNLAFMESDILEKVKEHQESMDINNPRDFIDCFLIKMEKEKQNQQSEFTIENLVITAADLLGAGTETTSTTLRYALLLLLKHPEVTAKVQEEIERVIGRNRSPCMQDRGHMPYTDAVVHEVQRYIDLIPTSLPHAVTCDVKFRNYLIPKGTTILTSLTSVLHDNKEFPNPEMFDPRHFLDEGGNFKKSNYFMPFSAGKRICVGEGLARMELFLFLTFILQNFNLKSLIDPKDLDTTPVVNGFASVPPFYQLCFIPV
Summary of the method: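 Luminescence readout of luciferin formed from 10uM Luciferin-H EGE (KM level) by 5 nM CYP2C19 in 50mM KPO4. 60 min NADPH-driven reaction at 37C after 10 min compound preincubation; data scaled to 57uM ketoconazole inhibition.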

SMILES	Potency [1]	Potency [2]	Potency [3]	Potency [4]	Potency [5]	Potency [6]	activity change, negative = inhibition [7]	activity change, positive = activation [8]	Potency [9]
CCN(CCNC(=O)[C@H]1C=C(OC)C(=O)C[C@H](c2ccccc2)[C@@H]1C)C(C)=O	inactive	inactive	inactive	inactive	inactive				
C=CCN1c2ccccc2[C@]23C[C@@H](C(=O)OC)N(C(=O)OCC)C2=NC(C(=O)OC)=C(C(=O)OC)[C@H]13	inactive	inactive	inactive	inactive	inactive				
CC(C)=CCCC(C)=CCON=C1C[C@@H](O)[C@@H](O)[C@@H]2[C@H]3C(=O)N(Cc4ccc5c(c4)OCO5)C(=O)[C@@H]3CC[C@@H]12	inactive			inactive	inactive	inactive			
C=C(C)CCCN1C=C(C(C)=O)C(c2ccccc2)NC1=O (configuration not stated)	inactive	inactive	inactive	inactive	inactive				
COCCN1C(=O)N[C@@H](CCc2ccccc2)[C@H](C(C)=O)[C@H]1C	inactive	inactive	inactive		inactive				
CCOC(=O)CN1C(=O)C2(CC(C)=C[C@@H](C)O2)c2c(Br)cccc21 (some centres not stated)	inactive	inactive	inactive	inactive	inactive				
CCCCCCC1=Cc2cc(OC)c(OC)cc2C(C(C(C)=O)C(=O)OCC)O1 (configuration not stated)	inactive			inactive	inactive	inactive	25.3% [at 11.4 µM]	-42.2% [at 11.4 µM]	1.58 µM (active)
C=CCOC(=O)N[C@@H](c1ccccc1)[C@@H](C)[N+](=O)[O-]	inactive	inactive	inactive	inactive	inactive				
COC(=O)C(C(=O)OC)c1ccccc1[N+](=O)[O-]	inactive	inactive	inactive	inactive	inactive				
COC[C@H]1O[C@@H](c2c(OC)cc(OC)cc2OC)[C@H](OC)[C@@H](OC)[C@H]1OC	inactive	inactive	inactive		inactive				
C=C(Nc1ccc(OC)cc1)C(=O)OC	inactive	inactive	inactive	inactive	inactive				
O=c1oc2ccccc2c2c1[C@H]1O[C@](c3ccsc3)(Cc3c1ccc1ccccc31)O2	inactive			inactive	inactive	inactive			
COC(=O)C1=C(C(=O)OC)[C@@H]2N(C)c3ccccc3[C@@]23CCC(=O)N(CCCOC(C)C)C3=N1	inactive			inactive	inactive	inactive			
